# Test results published in the supplement of paper PMC12340641.
# Tests used:
# [1] = target: IKZF1 (dCK*-IKZF1 fusion in HEK293FT) (UniProt Q13422); assay: inhibition of IKZF1 HTRF signal (DMSO = 0%, pomalidomide 10 uM = 100%); higher = lower IKZF1 protein level; conditions: compound concentration: 5 uM, overnight (~20 h)
# Outline: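 After overnight treatment at 37 °C with 5 μM compound in single wells, HEK293FT cells (2000/well, 384-well) stably expressing an IKZF1 fusion were lysed for 30 min at room temperature. A commercial HTRF total-IKZF1 antibody kit was incubated with the lysate overnight, and the time-resolved FRET ratio at 665/620 nm was corrected for background. Data are given as percent inhibition of IKZF1 signal relative, on each plate, to vehicle and a reference degrader, set at 0% and 100% respectively.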
# HEK293FT dCK*-only = assay: relative growth in counter assay (no AraC = 100%, AraC + DMSO = 0%); higher = more growth rescue independent of IKZF1; conditions: compound concentration: 5 uM; AraC concentration: 0.3 uM; overnight pretreatment + 4 days AraC
# Outline: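 Counter assay in HEK293FT cells expressing dCK* alone (300/well, 384-well). Cells received 5 μM compound 2 h after seeding, then after overnight at 37 °C a nucleoside suicide substrate at 0.3 μM plus medium for 4 days. On day 5, Hoechst 33342-stained nuclei were counted by imaging. Relative growth was normalised per plate to wells without suicide substrate (100%) and substrate plus vehicle (0%).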
# HEK293FT dCK*-IKZF1 = assay: relative growth recovery (pomalidomide 10 uM = 100%, DMSO = 0%); higher = more growth rescue (IKZF1 fusion degradation); conditions: compound concentration: 5 uM; AraC concentration: 0.3 uM; overnight pretreatment + 4 days AraC
# Outline: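 Means of duplicates from different days are given for growth recovery, normalised per plate against a reference degrader and vehicle. The reference degrader set the 100% level and vehicle the 0% level. HEK293FT cells stably expressing a deoxycytidine kinase–IKZF1 fusion (300/well, 384-well) received 5 μM compound 2 h after seeding and, after overnight at 37 °C, 0.3 μM of a nucleoside suicide substrate plus medium for 4 days. Nuclei stained with Hoechst 33342 were then counted by whole-well imaging on day 5.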
# Chain of IKZF1 (dCK*-IKZF1 fusion in HEK293FT) (Q13422 whole entry, looked up, the tested form may be a part): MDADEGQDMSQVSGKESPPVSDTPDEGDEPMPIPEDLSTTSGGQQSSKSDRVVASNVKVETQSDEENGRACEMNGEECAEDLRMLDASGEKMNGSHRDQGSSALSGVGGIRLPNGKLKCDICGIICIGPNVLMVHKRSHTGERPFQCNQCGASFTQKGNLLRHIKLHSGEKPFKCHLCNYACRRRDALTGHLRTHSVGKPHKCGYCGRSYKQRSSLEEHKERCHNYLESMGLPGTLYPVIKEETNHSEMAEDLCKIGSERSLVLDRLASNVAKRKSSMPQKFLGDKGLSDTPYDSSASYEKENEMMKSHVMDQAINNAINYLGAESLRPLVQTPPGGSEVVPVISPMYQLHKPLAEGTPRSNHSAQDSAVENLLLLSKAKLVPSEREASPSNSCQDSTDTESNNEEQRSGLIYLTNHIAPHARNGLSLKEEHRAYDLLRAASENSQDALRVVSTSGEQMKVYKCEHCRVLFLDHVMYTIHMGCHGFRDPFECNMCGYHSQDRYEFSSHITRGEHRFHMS
SMILES,inhibition of IKZF1 HTRF signal [1] [%],relative growth in counter assay (HEK293FT dCK*-only) [%],relative growth recovery (HEK293FT dCK*-IKZF1) [%]
NC1CC(O[C@H]2C[C@@]([C@@](C)=O)(O)CC3=C2C(O)=C5C(C(C4=CC=CC(OC)=C4C5=O)=O)=C3O)OC(C)C1O (some centres undefined) [daunorubicin],22,-35.4,-14.9
Clc1cccc(Cl)c1CSc1nnc(-c2cnccn2)s1 [yoda-1],3.26,-3.89,-4.05
CC(C)/N=c1/cc2n(-c3ccc(Cl)cc3)c3ccccc3nc-2cc1Nc1ccc(Cl)cc1 [Clofazimine],6.09,3.02,-0.03
Cc1cc(/C=C2\SC(=O)N(c3ccccc3)C2=O)c(C)n1-c1cccnc1,-32.6,-4.98,0.895
C=C1C(=O)O[C@@H]2C=C(C)CCC=C(C)CC[C@@H]12 [costunolide],-26.8,-18.2,-0.955
O=C(N/N=C/c1ccc([N+](=O)[O-])o1)c1ccc(O)cc1,10.2,-1.19,-2
CCCCCCCC[N+](C)(C)Cc1ccccc1 [benzyldimethyloctylammonium],-57.3,4.74,5.02
CCOC(=O)Nc1nc2ccccc2[nH]1,-22.3,2.38,-1.88
O=C1N(c2ccccc2)c2ccccc2C1(Cc1ccncc1)Cc1ccncc1 [linopirdine],-39.8,-2.22,-3.48
CN(C)CCC=C1c2ccccc2CCc2ccccc21,8.98,-1.73,0.57
C1CCC(C(CC2CCCCN2)C2CCCCC2)CC1 (centres undefined),11.6,-1.13,-2.33
Oc1c(Br)cc(Br)c2cccnc12,1.09,-4.45,-2.54
CCC1/C=C(\C)CC(C)CC(OC)C2OC(O)(C(=O)C(=O)N3CCCCC3C(=O)OC(/C(C)=C/C3CCC(O)C(OC)C3)C(C)C(O)CC1=O)C(C)CC2OC (centres undefined) [Ascomycin (FK520)],4.12,22.2,13.5
